Results filed as inconclusive are left out. Some compounds were tested as several samples or in several runs, with calls that do not always agree. Active and inactive are the calls of the source. How the source made its calls: active means hit-call score of the fitted dose curve at least 0.9, where 1 is the maximum; inconclusive means response in the unintended direction; inactive means score below 0.9.
Legend:
[1] = Tanguay_ZF_120hpf_EYE_legacy: (Legacy) Oregon State University Tanguay Lab 120 Hour Post-fertilization zebrafish Assay for Eye Malformation (AID 2283636);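 further: binary presence or absence of eye malformation scored by brightfield in 120 hpf larvae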
Summary of the method: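 Dechorionated wild-type Tropical 5D zebrafish embryos were exposed statically from 6 hpf, one per well, to 120 hpf at 28C in sealed, foil-covered plates with 0.64% DMSO. Eye malformation was scored present/absent by brightfield microscopy against DMSO controls.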

[2] = Tanguay_ZF_120hpf_SNOU_legacy: (Legacy) Oregon State University Tanguay Lab 120 Hour Post-fertilization zebrafish Assay for Snout Malformation (AID 2283637)
Summary of the method: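 Tropical 5D wild-type zebrafish embryos, dechorionated with pronase at 4 hpf, were exposed singly from 6 hpf to 120 hpf statically at 28C in 0.64% DMSO. Snout malformation was scored present/absent by brightfield microscopy, fitted against DMSO.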

[3] = Tanguay_ZF_120hpf_JAW_legacy: (Legacy) Oregon State University Tanguay Lab 120 Hour Post-fertilization zebrafish Assay for Jaw Malformation (AID 2283638);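 on AC50: active means more embryos with jaw malformation than DMSO controls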
Summary of the method: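 Wild-type 5D embryos, chorion removed at 4 hpf, dosed singly from 6 hpf; 28C static, sealed, foil-covered, to 120 hpf. Endpoint: jaw defect yes/no (brightfield); mortality excludes scoring.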

[4] = Tanguay_ZF_120hpf_OTIC_legacy: (Legacy) Oregon State University Tanguay Lab 120 Hour Post-fertilization zebrafish Assay for Otic Vesicle Malformation (AID 2283639)
Summary of the method: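 Otic vesicle malformation is read as a yes/no morphology call at 120 hpf. Exposure is static at 28C with 0.64% (vol/vol) DMSO; embryos that die are excluded from non-mortality endpoints.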

[5] = Tanguay_ZF_120hpf_PE_legacy: (Legacy) Oregon State University Tanguay Lab 120 Hour Post-fertilization zebrafish Assay for Pericardial Edema (AID 2283640)
Summary of the method: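 Zebrafish larvae are exposed from early development to 120 hpf at 28C, with 0.64% DMSO final. Each surviving larva receives a yes/no pericardial edema call by brightfield imaging, analysed relative to the DMSO baseline.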

[6] = Tanguay_ZF_120hpf_BRAI_legacy: (Legacy) Oregon State University Tanguay Lab 120 Hour Post-fertilization zebrafish Assay for Brain Malformation (AID 2283641)
Summary of the method: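 Static exposure of staged wild-type embryos until 120 hpf, kept at 28C with light excluded and final DMSO of 0.64% (vol/vol). Presence or absence of brain malformation was noted under brightfield; mortality precluded scoring.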

[7] = Tanguay_ZF_120hpf_SOMI_legacy: (Legacy) Oregon State University Tanguay Lab 120 Hour Post-fertilization zebrafish Assay for Somite Malformation (AID 2283647)
Summary of the method: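 Somitogenesis defects are recorded as binary calls in whole larvae at 120 hpf after continuous static chemical exposure starting at 6 hpf in dechorionated 5D embryos. DMSO serves as negative control and baseline.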

[8] = Tanguay_ZF_120hpf_PFIN_legacy: (Legacy) Oregon State University Tanguay Lab 120 Hour Post-fertilization zebrafish Assay for Pectoral Fin Malformation (AID 2283648);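 further: each larva judged yes or no for fin defect by brightfield with dead larvae skipped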
Summary of the method: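 Tropical 5D wild-type embryos, dechorionated with pronase at 4 hpf, were placed singly in wells at 6 hpf and statically exposed until 120 hpf at 28C, sealed and dark, with 0.64% (vol/vol) final DMSO; pectoral fin malformation scored present/absent.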

[9] = Tanguay_ZF_120hpf_PIG_legacy: (Legacy) Oregon State University Tanguay Lab 120 Hour Post-fertilization zebrafish Assay for Pigmentation Malformation (AID 2283650)
Summary of the method: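 Tropical 5D wild-type zebrafish embryos, dechorionated with pronase at 4 hpf, were exposed singly from 6 hpf to 120 hpf statically at 28C in sealed, dark plates with 0.64% DMSO; pigmentation scored present/absent by brightfield microscopy, fitted against DMSO.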

[10] = Tanguay_ZF_120hpf_CIRC_legacy: (Legacy) Oregon State University Tanguay Lab 120 Hour Post-fertilization zebrafish Assay for Circulatory Malformation (AID 2283651)
Summary of the method: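 Using wild-type Tropical 5D zebrafish, we exposed dechorionated embryos from 6 to 120 hpf in embryo medium with 0.64% DMSO. Circulatory defects were scored as present or absent; 5uM trimethyltin chloride served as positive control.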

[11] = Tanguay_ZF_120hpf_SWIM_legacy: (Legacy) Oregon State University Tanguay Lab 120 Hour Post-fertilization zebrafish Assay for Swim Bladder Malformation (AID 2283654);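 further: swim bladder malformation in each larva scored yes or no under brightfield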
Summary of the method: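 Dechorionated Tropical 5D wild-type embryos, placed singly from 6 hpf, were statically exposed at 28C to 120 hpf with 0.64% DMSO final; swim bladder malformation was scored present/absent by brightfield microscopy, gain of signal relative to DMSO controls.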

[12] = Tanguay_ZF_120hpf_TRUN_legacy: (Legacy) Oregon State University Tanguay Lab 120 Hour Post-fertilization zebrafish Assay for Truncated Body (AID 2283655)
Summary of the method: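 Single dechorionated zebrafish embryos received test chemical from 6 hpf in 0.64% DMSO, kept at 28C. At 120 hpf, brightfield inspection noted any truncated body.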

[13] = Tanguay_ZF_120hpf_NC_legacy: (Legacy) Oregon State University Tanguay Lab 120 Hour Post-fertilization zebrafish Assay for Notochord and Tail Malformation (AID 2283656)
Summary of the method: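 Dechorionated 5D zebrafish, 1/well from 6 hpf; static exposure to 120 hpf, 28C, sealed, dark; final DMSO 0.64% v/v. NC scored binary (present/absent); dead embryos not scored. Fit vs DMSO baseline, gain direction.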

[14] = tested on: Thyroperoxidase (TPO), gene 54314; assay: CCTE_Simmons_AUR_rTPO: CCTE's Amplex UltraRed Assay for Thyroperoxidase (TPO) Inhibition, Simmons Lab (AID 2283662);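 on AC50: potency for loss of signal meaning inhibition of peroxidase activity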
Summary of the method: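 Rat thyroid microsomal TPO + 25 uM AUR in 200 mM K phosphate; cpd 5 nM–87.5 uM [final], 8 conc, 0.5% DMSO; 300 uM H2O2 starts rxn; 37C dark 30 min; endpoint FI 544/590 nm; n=3.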

[15] = CCTE_Simmons_CellTiterGLO_HEK293T: Viability Assessment in CCTE's Assays for Thyroperoxidase (TPO) Inhibition, Simmons Lab (AID 2283665);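 on AC50: cells exposed to compound for 24 h before readout; actives reduce ATP signal below DMSO vehicle meaning cytotoxicity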
Summary of the method: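 Cytotoxicity counter-screen: human HEK293T cells in low-serum (1% FBS) medium receive test chemical, 5 nM to 87.5 uM final, for 24 h; ATP is quantified by luciferase luminescence.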

[16] = Tanguay_ZF_120hpf_CFIN_legacy: (Legacy) Oregon State University Tanguay Lab 120 Hour Post-fertilization zebrafish Assay for Caudal Fin Malformation (AID 2283649)
Summary of the method: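 Single dechorionated 5D wild-type embryos are dosed at 6 hpf (final DMSO 0.64%) and held statically at 28C. Caudal fin malformation is recorded as present or absent at 120 hpf under brightfield, excluding dead embryos.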

CCO[Si](CCCNC(N)=O)(OCC)OCC
outcome [1]: inactive | outcome [2]: inactive | outcome [3]: inactive | outcome [4]: inactive | outcome [5]: inactive | outcome [6]: inactive | outcome [7]: inactive | outcome [8]: inactive | outcome [9]: inactive | outcome [10]: inactive | outcome [11]: inactive | outcome [12]: inactive | outcome [13]: inactive

CCCC(=O)OCCC(C)C
outcome [1]: inactive | outcome [2]: inactive | outcome [3]: inactive | outcome [4]: inactive | outcome [6]: inactive | outcome [7]: inactive | outcome [8]: inactive | outcome [9]: inactive | outcome [10]: inactive | outcome [11]: inactive | outcome [12]: inactive | outcome [13]: inactive

Oc1ccccc1
outcome [1]: inactive | outcome [2]: inactive | outcome [3]: inactive | outcome [4]: inactive | outcome [6]: inactive | outcome [7]: inactive | outcome [8]: inactive | outcome [9]: inactive | outcome [11]: inactive | outcome [12]: inactive | outcome [13]: inactive | AC50 [14]: 23.6 µM (active) | outcome [14]: inactive | outcome [15]: inactive

CC[C@@H]1C[C@H](N(Cc2cc(C(F)(F)F)cc(C(F)(F)F)c2)C(C)=O)c2cc(C(F)(F)F)ccc2N1C(=O)OC(C)C
outcome [1]: inactive | outcome [2]: inactive | outcome [3]: inactive | outcome [4]: inactive | outcome [5]: inactive | outcome [6]: inactive | outcome [7]: inactive | outcome [16]: inactive | outcome [9]: inactive | outcome [10]: inactive | outcome [11]: inactive

CCOC(=O)O[C@H](C)OC(=O)c1ccc2c(c1)cc(C(=O)NC1CCN(C(C)C)CC1)n2Cc1cc(-c2ccc(Cl)s2)on1
outcome [1]: inactive | AC50 [2]: 54.1 µM (active) | AC50 [3]: 47.6 µM (active) | outcome [4]: inactive | outcome [5]: inactive | outcome [6]: inactive | outcome [7]: inactive | outcome [8]: inactive | outcome [16]: inactive | outcome [9]: inactive | outcome [10]: inactive | outcome [12]: inactive | outcome [13]: inactive | AC50 [14]: 9.93 µM (active) | AC50 [15]: 2.11 µM (active)

From PubChem BioAssay (EPA / NIEHS)
